Assay outcomes as filed in PubChem BioAssay.
ADAM10 inh = inhibitors of human ADAM10; 370,000 compounds, 0.62% hits; inhibition, % at 7 µM; recombinant ADAM10, EDANS/DABCYL FRET peptide cleavage, 3 h; O14672;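 active = inhibition above a per-campaign cutoff equal to the mean of compounds falling between control-based bounds plus 3 SD, cut at about 20% in these data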;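 note: 0% = DMSO wells while the 100% control is not disclosed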
ADAM17 inh = inhibitors of human ADAM17; P78536; recombinant ADAM17, EDANS/DABCYL FRET peptide cleavage; inhibition, % at 6.95 µM; 370,000 compounds, 0.83% hits; AID 720648;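 active = inhibition above the mean of compounds lying between control limits plus 3 SD, set per campaign, cut at about 8.5% in these data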;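 note: 0% = DMSO-only wells as the low control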
Rce1 inhib = blocks yeast Ras-converting enzyme; Q03530; yeast membranes, quenched prenylated peptide cleavage fluorescence; calls only; 290,000 compounds, 0.27% hits; AID 2563;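 active = fall in fluorescence gain of 50% or more versus controls, with final raw signal at or below 3038400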;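 note: plate controls were neutral control wells for no effect and wells lacking membranes for full effect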
Target sequence (Q03530 whole entry, looked up): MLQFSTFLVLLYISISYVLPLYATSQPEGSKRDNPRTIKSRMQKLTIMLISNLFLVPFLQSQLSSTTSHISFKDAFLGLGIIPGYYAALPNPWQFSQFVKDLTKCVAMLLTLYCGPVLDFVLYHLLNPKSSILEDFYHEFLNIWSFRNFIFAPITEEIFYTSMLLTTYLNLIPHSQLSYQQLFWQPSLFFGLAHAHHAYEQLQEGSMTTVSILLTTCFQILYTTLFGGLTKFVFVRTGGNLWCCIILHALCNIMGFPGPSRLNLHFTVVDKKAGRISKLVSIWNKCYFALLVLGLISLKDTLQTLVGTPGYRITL
PLC-gamma1 inh = PLC-gamma1 (human) inhibition, primary screen; P19174; purified PLC-gamma1, fluorogenic substrate, fluorescence; inhibition, % at 12.2 µM; 370,000 compounds, 0.84% hits
PLCb3 inh = blocks human PLC-beta3 enzyme activity; Q01970; Purified PLC-beta3, fluorogenic substrate, fluorescence; inhibition, % at 12.2 µM; 370,000 compounds, 0.18% hits; in the data active = inhibition above about 11%;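 note: 0% = median of compound wells on plate and 100% = full blocker control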
PLCg1 ctr = PLC-gamma1 inhibition, counter-screen for PLC-beta3 hits. shares compounds with PLC-gamma1 inh. purified PLC-gamma1, fluorogenic substrate, fluorescence. inhibition, % at 12.3 µM. 3,300 compounds, 3.1% hits
PLCbeta3 conf = human PLC-beta3 inhibition, confirmation. purified PLC-beta3, fluorogenic substrate fluorescence. inhibition, % at 12.3 µM. 3,300 compounds, 1% hits. shares compounds with PLC-gamma1 inh; in the data active = inhibition above about 11%
* = called active by the depositor. Shown are actives, neighbours in structure and some others; about 2.1% of the full set was active somewhere. Cut-off read from the data, not from the text of the source, unless noted: active = inhibition above about 9.5%; inactive = the rest.

`O=C(CSC1=NS(=O)(=O)c2cc(Cl)ccc2N1)c1ccc(Cl)cc1` gave ADAM10 inh -2, ADAM17 inh 1, Rce1 inhib inactive, PLC-gamma1 inh -3 and PLCb3 inh -7.
Screening Cc1ccc(CNC(=O)Cn2cccc2C(=O)c2ccccc2)cc1 returned ADAM10 inh 0, ADAM17 inh 0, Rce1 inhib inactive, PLC-gamma1 inh 12*, PLCb3 inh 3, PLCg1 ctr -6 and PLCbeta3 conf -5.
`c1ccc2c(c1)OC(CCCN1CCCCC1)c1ccccc1S2` (stereo unspecified) gave ADAM10 inh 5, ADAM17 inh 4, Rce1 inhib inactive, PLC-gamma1 inh 11*, PLCb3 inh 4, PLCg1 ctr -4 and PLCbeta3 conf 1.
COc1ccc(NC(=S)N(Cc2ccc(C(=O)O)cc2)Cc2ccc(OC)c(OC)c2)cc1 was read as ADAM10 inh -9, ADAM17 inh 2, Rce1 inhib inactive, PLC-gamma1 inh 2 and PLCb3 inh -1.
C[C@@H](NC(=O)C[C@H]1CC[C@H]2[C@@H](COc3ccc(NC(=O)Nc4ccccc4)cc3C(=O)N2C)O1)c1ccccc1 was read as ADAM10 inh 1, ADAM17 inh -9, PLC-gamma1 inh 12*, PLCb3 inh 3, PLCg1 ctr 4 and PLCbeta3 conf 8.
`O=C1NC(c2cccc([N+](=O)[O-])c2)Oc2ccccc21` (stereo unspecified) gave ADAM10 inh -33, ADAM17 inh -11, Rce1 inhib inactive, PLC-gamma1 inh -3 and PLCb3 inh -5.
For CCOc1ccc(NC(=O)c2ccc(Cn3nc(C)cc3C)o2)cc1 the results were ADAM10 inh 2, ADAM17 inh -1, Rce1 inhib inactive, PLC-gamma1 inh -1 and PLCb3 inh -3.
For COc1ccccc1N1CCN(C(c2cccs2)c2nnnn2C2CCCC2)CC1 (stereo unspecified) the results were ADAM10 inh -3, ADAM17 inh 1, Rce1 inhib inactive, PLC-gamma1 inh 9.9*, PLCb3 inh 2, PLCg1 ctr 1 and PLCbeta3 conf 1.
`CCC1(c2ccccc2)NC(=O)N(CC(=O)NNC(=O)c2ccc(F)cc2)C1=O` (stereo unspecified) gave ADAM10 inh 4, ADAM17 inh 0, PLC-gamma1 inh 2 and PLCb3 inh 3.
For O=C(CCc1ccccc1)c1nnc(-c2ccccc2)o1 the results were ADAM10 inh -10, ADAM17 inh -7, PLC-gamma1 inh -2 and PLCb3 inh -6.
`COc1ccc(OC)c(S(=O)(=O)NC(=O)C2(C)CCN2C(=O)CC2CCCC2)c1` (stereo unspecified) gave ADAM10 inh -7, ADAM17 inh -3, PLC-gamma1 inh 11*, PLCb3 inh 4, PLCg1 ctr -5 and PLCbeta3 conf -2.
Screening CC(C)[C@H](NC(=O)C1CC1)C(=O)N1CCC[C@H]1C(=O)NCc1ccccc1 returned ADAM10 inh 1, ADAM17 inh -3, PLC-gamma1 inh 0 and PLCb3 inh 1.
For CCOc1ccc(N(CC(=O)NC2CC3CCC2C3)S(=O)(=O)c2ccc(C)cc2)cc1 (stereo unspecified) the results were ADAM10 inh 14, ADAM17 inh -4, Rce1 inhib inactive, PLC-gamma1 inh 2 and PLCb3 inh -2.
For COc1ccc(C(c2nnnn2Cc2cccs2)N2CCN(c3ccccc3F)CC2)cc1OC (stereo unspecified) the results were ADAM10 inh 16, ADAM17 inh 8, Rce1 inhib inactive, PLC-gamma1 inh 11*, PLCb3 inh 14*, PLCg1 ctr 5 and PLCbeta3 conf 4.
Screening Clc1ccc(-c2csc(NCC3CCCO3)n2)cc1 (stereo unspecified) returned ADAM10 inh 5, ADAM17 inh -1, PLC-gamma1 inh -2 and PLCb3 inh 0.
Screening CC1=C(C)CC(C(=O)NNC(=O)c2ccccc2)C(C(=O)O)C1 (stereo unspecified) returned ADAM10 inh 11, ADAM17 inh 6, Rce1 inhib inactive, PLC-gamma1 inh 11*, PLCb3 inh 10, PLCg1 ctr -3 and PLCbeta3 conf 0.
Screening CCOc1cccc(N(C(=O)C2COc3ccccc3O2)C(C(=O)NC2CCCCC2)c2ccc(O)cc2)c1 (stereo unspecified) returned ADAM10 inh 14, ADAM17 inh 5, Rce1 inhib inactive, PLC-gamma1 inh 8, PLCb3 inh 11*, PLCg1 ctr -3 and PLCbeta3 conf 0.
`O=C(CCc1n[nH]c(=O)[nH]c1=O)N1CCOCC1` gave ADAM10 inh -1, ADAM17 inh 5, Rce1 inhib inactive, PLC-gamma1 inh 6, PLCb3 inh 11*, PLCg1 ctr -8 and PLCbeta3 conf -1.
`CCN(CC(=O)NCc1ccc(F)cc1)C(=O)C1CCN(S(=O)(=O)c2ccc(C(C)C)cc2)CC1` gave ADAM10 inh -1, ADAM17 inh -2, PLC-gamma1 inh 1 and PLCb3 inh -6.
Screening C=CCNC(=O)CN1CCC(c2nc3cc(C)c(C)cc3[nH]2)CC1 returned ADAM10 inh -8, ADAM17 inh -4, Rce1 inhib inactive, PLC-gamma1 inh 12*, PLCb3 inh -5, PLCg1 ctr -10 and PLCbeta3 conf -3.
`Cc1ccc(C(=O)Nc2ccc(S(=O)(=O)NCc3ccco3)cc2)cc1` gave ADAM10 inh -1, ADAM17 inh -5, Rce1 inhib inactive, PLC-gamma1 inh 1 and PLCb3 inh -1.
`CCCn1c(N)c(N(CCOC)C(=O)c2ccc([N+](=O)[O-])c(C)c2)c(=O)[nH]c1=O` gave ADAM10 inh 11, ADAM17 inh 1, Rce1 inhib inactive, PLC-gamma1 inh 9.6*, PLCb3 inh -2, PLCg1 ctr -4 and PLCbeta3 conf -1.
Screening COc1ccc(-c2cc(C3CCNCC3)[nH]n2)cc1 returned ADAM10 inh 1, ADAM17 inh 8, Rce1 inhib inactive, PLC-gamma1 inh 16*, PLCb3 inh -1, PLCg1 ctr 8 and PLCbeta3 conf 1.
C[C@H](CO)N1C[C@H](C)[C@@H](CN(C)Cc2ccccc2)Oc2c(NC(=O)c3ccncc3)cccc2C1=O was read as ADAM10 inh -4, ADAM17 inh 1, PLC-gamma1 inh 3 and PLCb3 inh 4.
`COc1ccc(OC)c(NC(=O)COC(=O)C2CCCCC2)c1` gave ADAM10 inh 15, ADAM17 inh 4, PLC-gamma1 inh 10*, PLCb3 inh 12*, PLCg1 ctr -2 and PLCbeta3 conf 1.
`CCOc1ccc(NC(=O)COC(=O)c2ccc(S(=O)(=O)N3CCOCC3)cc2)cc1` gave ADAM10 inh -11, ADAM17 inh -6, PLC-gamma1 inh 6 and PLCb3 inh -3.
Screening COc1ccc(NC(=O)Cn2c(C(C)C)nc(C)cc2=O)cc1Cl returned ADAM10 inh 1, ADAM17 inh -3, Rce1 inhib inactive, PLC-gamma1 inh 10*, PLCb3 inh 3, PLCg1 ctr -8 and PLCbeta3 conf -4.
Screening CC(=O)N1CCC(N(C(=O)Nc2ccc(C)c(C)c2)C2CCCC2)CC1 returned ADAM10 inh 6, ADAM17 inh 7, Rce1 inhib inactive, PLC-gamma1 inh 4, PLCb3 inh 12*, PLCg1 ctr -8 and PLCbeta3 conf -13.
